Assay results as given in PubChem BioAssay (Tox21).
Records with an inconclusive call do not appear. Active and inactive are the calls of the source. The call rests on the fitted dose curve.

Assay: qHTS assay to identify small molecule antagonists of the estrogen receptor alpha (ER-alpha) signaling pathway using the BG1 cell line (AID 743080);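 further: BG1 cells stimulated with 17beta-estradiol alongside compound; nearly all actives have a fitted effect of over 25% in size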
Details: BG1Luc4E2 ERE-luciferase antagonist mode, luminescence; series mostly up to 70.3 µM; activity change, negative = inhibition: at the top concentration
Text: National Center for Advancing Translational Sciences [NCATS]
NIH Chemical Genomics Center [NCGC]
U.S. Environmental Protection Agency [EPA]
National Institutes of Environmental Health Sciences [NIEHS]
National Toxicology Program [NTP]
U.S. Food and Drug Administration [FDA]
Estrogen receptor (ER), a nuclear hormone receptor, plays an important role in development, metabolic homeostasis and reproduction. Endocrine disrupting chemicals (EDCs) and their interactions with steroid hormone receptors like ER causes disruption of normal endocrine function. Therefore, it is important to understand the effect of environmental chemicals on the ER signaling pathway. To identify ER antagonists, BG1-Luc-4E2 cell line (provided by Dr. Michael Denison from University of California) has been used to screen the Tox21 10K compound library. BG1Luc4E2 cell line endogenously expresses full-length ER-alpha and is stably transfected with a plasmid containing four estrogen responsive elements (ERE) upstream of a luciferase reporter gene.
Tox21 Assay Protocol Summary:
BG1-Luc-4E2 cells were cultured in phenol red free assay medium containing 10% charcoal stripped FBS for 5 days before the assay was performed. The cells were dispensed at 4,000 cells/4 uL of assay medium per well into white wall/solid-bottom 1536-well plates using a Multidrop Combi (ThermoFisher Scientific, Waltham, MA) dispenser. The assay plates were incubated at a 37C and 5% CO2 for 24 h, and then 23 nL of compounds dissolved in DMSO, positive controls or DMSO only was transferred to the assay plate using a Pintool station (Kalypsys, San Diego, CA), followed by addition of 1 uL of 17beta-estradiol in assay medium using a Flying Reagent Dispenser (Aurora Discovery, San Diego, CA). After the plates were incubated at 37 C and 5% CO2 for 21.5 h, 1 uL of CellTiter-Fluor reagent (Promega, Madison, WI) of measuring cytotoxicity was added using Flying Reagent Dispenser (FRD) to each well. The assay plates were incubated at 37 C and 5% CO2 for additional 30 min and the fluorescence intensity was quantified by a ViewLux plate reader (PerkinElmer, Shelton, CT). For measuring luciferase reporter gene activity, 4 uL of ONE-Glo reagent (Promega) was added to each plate using an FRD and luminescence was quantified by a ViewLux plate reader after 30 min incubation at room temperature.
On the % scale 0 is the no-effect control and ±100 the full control effect; potency means the concentration at half of the fitted maximal effect.

Question: Which “activity change, negative = inhibition” value does the source give for `NS(=O)(=O)c1cc2c(cc1C(F)(F)F)NCNS2(=O)=O` here?
Answer: 5.82% [at 32.5 µM] (inactive)

Question: For `O=CN1CCCCC1`, which “activity change, negative = inhibition” value is on record?
Answer: -7.09% (inactive)

Question: For `CCOC(=O)CC`, which “activity change, negative = inhibition” value is on record?
Answer: 2.5% (inactive)

Question: With `CC(=O)SC[C@@H](C)C(=O)N1CCC[C@H]1C(=O)N[C@@H](Cc1ccccc1)C(=O)O` as the compound, how does the “activity change, negative = inhibition” value read?
Answer: 9.42% (inactive)

Question: With `CCCCCCCCCCCCCC(=O)OCC` as the compound, how does the “activity change, negative = inhibition” value read?
Answer: 9.01% (inactive)

Question: For `CCN1CCN(C(=O)N[C@@H](C(=O)N[C@@H]2C(=O)N3[C@@H]2SC(C)(C)[C@H]3C(=O)O)c2ccccc2)C(=O)C1=O`, which “activity change, negative = inhibition” value is on record?
Answer: 1.39% (inactive)

Question: For `Cc1cccc(N)n1`, which “activity change, negative = inhibition” value is on record?
Answer: 5.69% [at 95 µM] (inactive)

Question: With `CC(=O)SCC(CC(=O)c1ccc(C)cc1)C(=O)O` (stereo not given) as the compound, how does the “activity change, negative = inhibition” value read?
Answer: 9.85% (inactive)

Question: For `COc1cnc(NS(=O)(=O)c2ccc(N)cc2)nc1`, which “activity change, negative = inhibition” value is on record?
Answer: 0% [at 32.5 µM] (inactive)

Question: Which “activity change, negative = inhibition” value does the source give for `O=C(O)Cc1c(Cl)ccc(Cl)c1Cl` here?
Answer: 3.35% (inactive)

Question: Which “activity change, negative = inhibition” value does the source give for `COC(=O)c1ccc(C(=O)O)cc1` here?
Answer: -12.5% (inactive)

Question: With `CN(C)c1ccncc1` as the compound, how does the “activity change, negative = inhibition” value read?
Answer: 0.0074% (inactive)

Question: For `OCCC(F)(F)C(F)(F)C(F)(F)C(F)(F)C(F)(F)C(F)(F)F`, which “activity change, negative = inhibition” value is on record?
Answer: 9.55% (inactive)

Question: Which “activity change, negative = inhibition” value does the source give for `N#CC1(N)CCCCC1` here?
Answer: 0.266% [at 95 µM] (inactive)

Question: With `CCCCN1C(=O)c2ccccc2C1=O` as the compound, how does the “activity change, negative = inhibition” value read?
Answer: 1.84% [at 95 µM] (inactive)

Question: Which “activity change, negative = inhibition” value does the source give for `NNC(=O)OCc1ccccc1` here?
Answer: 32.9% (inactive)

Question: For `CCOC(=O)[C@H](CCc1ccccc1)N[C@H]1CS[C@H](c2cccs2)CN(CC(=O)O)C1=O`, which “activity change, negative = inhibition” value is on record?
Answer: -5.18% (inactive)

Question: With `CC1(C)S[C@@H]2[C@H](NC(=O)Cc3ccccc3)C(=O)N2[C@H]1C(=O)O` (tested in a mixture with another compound) as the compound, how does the “activity change, negative = inhibition” value read?
Answer: 0.0181% (inactive)

Question: With `CCOC(=O)COc1ccc2c(C)c(CCN(CC)CC)c(=O)oc2c1Cl` as the compound, how does the “activity change, negative = inhibition” value read?
Answer: 0.818% (inactive)

Question: Which activity change, negative = inhibition does the source give for `CCCCCCCCCCCCCCCCN(C)C` here?
Answer: -1.23% [at 8.47 µM] (inactive)

Question: For `CCCCOCCCC`, which “activity change, negative = inhibition” value is on record?
Answer: -3.36% (inactive)

Question: Which “activity change, negative = inhibition” value does the source give for `CCCCN(CCCC)CCCCCCN(CCCC)CCCC` here?
Answer: -0.0303% (inactive)

Question: Which “activity change, negative = inhibition” value does the source give for `CNC(C)=O` here?
Answer: -1.17% (inactive)

Question: With `O=C(O)/C=C(\CC(=O)O)C(=O)O` as the compound, how does the “activity change, negative = inhibition” value read?
Answer: 5.09% (inactive)

Question: With `CC(C)(C)c1ccc(N)cc1` as the compound, how does the “activity change, negative = inhibition” value read?
Answer: 12.8% (inactive)

Question: With `O=S(=O)(O)c1ccc(Cl)cc1` as the compound, how does the “activity change, negative = inhibition” value read?
Answer: 1.08% (inactive)

Question: Which “activity change, negative = inhibition” value does the source give for `CCCc1ccc(O)c(OC)c1` here?
Answer: 10.1% (inactive)

Question: Which Potency does the source give for `CCCCC(CC)CCC(CC(C)C)OS(=O)(=O)O` (stereo not given) here?
Answer: inactive

Question: With `N[C@H]1C(O)O[C@H](CO)[C@@H](O)[C@@H]1O` (stereo not given in full) as the compound, how does the “activity change, negative = inhibition” value read?
Answer: -2.52% (inactive)

Question: For `CCCCS`, which “activity change, negative = inhibition” value is on record?
Answer: 1.3% [at 95 µM] (inactive)

Question: With `CCCC(=O)CC` as the compound, how does the “activity change, negative = inhibition” value read?
Answer: 0.0167% [at 95 µM] (inactive)

Question: With `O=Cc1ccc(C(=O)O)cc1` as the compound, how does the “activity change, negative = inhibition” value read?
Answer: 7.34% [at 95 µM] (inactive)

Question: With `CCCCN=C(N)N=C(N)N` as the compound, how does the Potency read?
Answer: 16.8 µM (active)

Question: Which “activity change, negative = inhibition” value does the source give for `O=C(OOC(=O)c1ccccc1)c1ccccc1` here?
Answer: 14.6% (inactive)

Question: With `C[C@@H](CN1CC(=O)NC(=O)C1)N1CC(=O)NC(=O)C1` as the compound, how does the “activity change, negative = inhibition” value read?
Answer: 10.1% (inactive)

Question: Which “activity change, negative = inhibition” value does the source give for `CCCCNCC` here?
Answer: -8.06% (inactive)

Question: With `C/C=C(\C)C(=O)OC/C=C(\C)CCC=C(C)C` as the compound, how does the “activity change, negative = inhibition” value read?
Answer: -16.3% (inactive)

Question: For `CC(CC(=O)Cl)CC(C)(C)C` (stereo not given), which “activity change, negative = inhibition” value is on record?
Answer: 16.4% [at 95 µM] (inactive)

Question: With `CC(=O)OC/C=C(/C)CCC=C(C)C` as the compound, how does the “activity change, negative = inhibition” value read?
Answer: 7.43% (inactive)

Question: Which “activity change, negative = inhibition” value does the source give for `CCCCC(CC)COC(=O)CC#N` (stereo not given) here?
Answer: 0.0167% (inactive)
